Assay results as given in PubChem BioAssay (Tox21).
Records with an inconclusive call do not appear. Calls of active or inactive are those of the source. Unless noted, calls come from the whole dose curve.

Columns and labels:
[1] = Nuclear factor erythroid 2-related factor 2/antioxidant responsive element (Nrf2/ARE) small molecule agonists: qHTS cell viability counter screen in human keratinocytes (AID 1919968; active = well fitted curve in the direction sought with a large enough effect in the repeat runs; an effect the other way counts as inactive or inconclusive; note: nearly all actives have a fitted effect of over 55% in size)
Summary of the method: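 After a 5 h attachment period, ARE-reporter keratinocytes were dosed with compounds in DMSO and then cultured 23 h at 37 C. Cell viability came from CellTiter-Fluor signal read after a further 1 h.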

[2] = Nuclear factor erythroid 2-related factor 2/antioxidant responsive element (Nrf2/ARE) small molecule agonists: luciferase reporter gene qHTS assay in human keratinocytes (AID 1919969); note: nearly all actives have a fitted effect of over 35% in size
[3] = target: Gonadotropin-releasing hormone receptor (Homo sapiens) (UniProt P30968); test: Human gonadotropin-releasing hormone receptor (GnRHR) small molecule agonists, calcium flux assay in GnRHR-HEK293 cells (AID 1920063); note: nearly all actives have a fitted effect of over 35% in size
Summary of the method: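 We seeded human GnRHR-expressing HEK293 cells for 18 hours, loaded them with calcium dye for an hour at 37 C, added test compounds, and recorded fluorescence intensity kinetically for three minutes.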

[4] = target: KiSS-1 receptor (Homo sapiens) (UniProt Q969F8); test: Human kisspeptin (KISS1R) small molecule agonists, calcium flux assay in KISS1R-HEK293 cells (AID 1920064; active = well fitted curve in the direction sought with a large enough effect in the repeat runs; an effect the other way counts as inactive or inconclusive)
Summary of the method: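 Kinetic calcium assay, 1 s sampling over 3 min at Ex/Em 480/540, in HEK293 cells engineered with human KISS1R; compounds delivered in DMSO after 1 h dye loading.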

[5] = G protein-coupled receptor (GPCR) small molecule agonists, calcium flux assay: HEK293 wild type cell line counter screen (AID 1920065)
Summary of the method: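 Calcium-sensitive dye, loaded 1 h at 37 C into cells cultured 18 h, reports compound-evoked calcium release as fluorescence (Ex/Em 480/540), measured over 3 min. Agonist mode; 15-point titrations, triplicate.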

[6] = p53 small molecule agonists, cell-based qHTS assay with human liver microsomes (AID 1963577);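 note: p53 response element beta-lactamase reporter cells with liver microsomes plus NADPH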
Summary of the method: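 HLM-supplemented p53RE-bla reporter assay: 16 h compound exposure at 37 C, microsomes and NADPH each 0.5 mg/mL final, read by fluorescence intensity.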

[7] = p53 small molecule agonists, cell-based qHTS assay with human liver microsomes: qHTS cell viability counter screen (AID 1963579); note: nearly all actives have a fitted effect of over 45% in size
Summary of the method: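 Viability of p53RE-bla cells is measured as CellTiter-Glo luminescence following a 16 h, 37 C incubation with compound, liver microsomes from human donors and NADPH.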

[8] = p53 small molecule agonists, cell-based qHTS assay with rat liver microsomes: qHTS cell viability counter screen (AID 1963580); note: nearly all actives have a fitted effect of over 45% in size
Summary of the method: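 p53RE-bla HCT-116 cells (4,000/well) rested 5 h at 37 C, then given Tox21 compounds in DMSO with rat liver microsomes (0.5 mg/mL final) plus NADPH (0.5 mg/mL final) for 16 h at 37 C. Viability read by CellTiter-Glo luminescence after 30 min at room temperature.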

[9] = p53 small molecule agonists, cell-based qHTS assay: qHTS cell viability counter screen (AID 1963581); note: nearly all actives have a fitted effect of over 45% in size
Summary of the method: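 Following 5 h attachment, HCT-116 p53RE-bla cells took up compound for 16 h at 37 C; the reporter was read with B/G FRET substrate (2 h RT), and viability then via CellTiter-Glo ATP luminescence.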

[10] = p53 small molecule agonists, cell-based qHTS assay (AID 1963582; active = well fitted activation curve with a large enough effect in the signal ratio in the repeat runs, not every such curve was filed as active; the % refers to the signal ratio)
Summary of the method: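 In this cell-based concentration-response screen, a p53 response element drives beta-lactamase; cells received DMSO-borne compounds after 5 h culture and were incubated a further 16 h before FRET substrate development.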

[11] = target: 5-hydroxytryptamine receptor 2A (Homo sapiens) (UniProt P28223); test: 5-hydroxytryptamine receptor 2A (HTR2A) small molecule antagonists, cell-based qHTS assay (AID 1963586); note: nearly all actives have a fitted effect of over 45% in size
Summary of the method: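 Antagonist-mode intracellular calcium assay: DOI (4 nM) added after 5 min compound pre-incubation at room temperature to dye-loaded HTR2A-CHO cells. Fluorescence followed for 3 min, sampled every second.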

[12] = target: 5-hydroxytryptamine receptor 2A (Homo sapiens) (UniProt P28223); test: 5-hydroxytryptamine receptor 2A (HTR2A) small molecule agonists, cell-based qHTS assay (AID 1963587); note: nearly all actives have a fitted effect of over 30% in size
Summary of the method: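 HTR2A-CHO cells, plated 18 h at 37 C/5% CO2, dye-loaded 1 h at 37 C; compounds in DMSO added by pin tool (agonist mode). Intracellular calcium flux read as kinetic fluorescence on FDSS over 2 min at 1 s intervals.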

[13] = target: Muscarinic acetylcholine receptor M1 (Homo sapiens) (UniProt P11229); test: Cholinergic receptor muscarinic 1 (CHRM1) small molecule antagonists, cell-based qHTS assay (AID 1963588); note: nearly all actives have a fitted effect of over 40% in size
Summary of the method: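 CHRM1-CHO calcium-flux assay, antagonist mode. Cells were seeded 18 h, dye-loaded 1 h at 37 C and given compound for 5 min at RT, then acetylcholine was added at 50nM. FDSS fluorescence was read 3 min; 15 concentrations, three runs.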

[14] = target: Muscarinic acetylcholine receptor M1 (Homo sapiens) (UniProt P11229); test: Cholinergic receptor muscarinic 1 (CHRM1) small molecule agonists, cell-based qHTS assay (AID 1963589); note: nearly all actives have a fitted effect of over 35% in size
Summary of the method: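 Measures agonist-induced intracellular calcium rise. Stable human CHRM1 CHO line, 1 h dye load at 37 C, compounds from DMSO, kinetic fluorescence read.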

[15] = cAMP Responsive Elements (CRE) small molecule agonists, cell-based qHTS assay (AID 1963590)
Summary of the method: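 A CRE-responsive beta-lactamase reporter in HEK 293T cells was used. Treatment ran 3 h at 37 C; detection used LiveBLAzer B/G FRET substrate for 2 h at room temperature.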

[16] = target: Beta-2 adrenergic receptor (Homo sapiens) (UniProt P07550); test: Adrenergic beta2 receptor (ADRB2) small molecule antagonists, cell-based qHTS assay (AID 1963592); note: series mostly up to about 92 µM; nearly all actives have a fitted effect of over 50% in size
Summary of the method: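 Cells (CHO, stable ADRB2 overexpression) incubated 18-20hr at 37C; compounds added from DMSO; agonist mix (1nM isoproterenol, 100uM IBMX, 25uM Ro-20-1724) added; 0.5hr RT; d2-cAMP and anti-cAMP-cryptate added; 1hr RT; 665/615 nm read.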

[17] = target: Beta-2 adrenergic receptor (Homo sapiens) (UniProt P07550); test: Adrenergic beta2 receptor (ADRB2) small molecule agonists, cell-based qHTS assay (AID 1963593);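 note: CHO cells stably overexpressing human ADRB2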
Summary of the method: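 CHO cells stably over-expressing ADRB2 were plated overnight at 37C, then dosed with compounds plus a stimulation mix containing 100uM IBMX and 25uM Ro-20-1724 for 0.5hr at room temperature. cAMP was measured by HTRF competition, 1hr.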

[18] = target: D(2) dopamine receptor (Homo sapiens) (UniProt P14416); test: Dopamine D2 receptor (DRD2) small molecule agonists, cell-based qHTS assay (AID 1963594); note: nearly all actives have a fitted effect of over 35% in size
Summary of the method: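 HEK293 cells stably expressing DRD2 were cultured 24 h at 37 C, then given Ro20-1724 (0.1 mM final) and compounds for 10 min at room temperature. NKH477 (200nM) was then added for 30 min. cAMP was read by HTRF.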

[19] = cAMP Responsive Elements (CRE) small molecule antagonists, cell-based qHTS assay (AID 1963591; active = well fitted inhibition curve with a large enough effect in the signal ratio in the repeat runs, not every such curve was filed as active; the % refers to the signal ratio)
Summary of the method: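 HEK293T cells carrying a CRE-driven beta-lactamase reporter receive compound and NKH477 (0.25 uM final) for 3 h. Fluorescence from LiveBLAzer B/G FRET substrate is read after 2 h at room temperature.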

[20] = target: D(2) dopamine receptor (Homo sapiens) (UniProt P14416); test: Dopamine D2 receptor (DRD2) small molecule antagonists, cell-based qHTS assay (AID 1963595; active = well fitted inhibition curve with a large enough effect in the signal ratio in the repeat runs, with a control signal flat; the % refers to the signal ratio)
Summary of the method: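 Antagonism was scored as restored cAMP in HEK293-DRD2 cells. These cells were stimulated with 200 nM NKH477 and 12 nM quinpirole for 30 min at room temperature, in the presence of 0.1 mM Ro20-1724.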

Measured: Potency

Sequence of D(2) dopamine receptor (Homo sapiens) (P14416 whole entry, looked up): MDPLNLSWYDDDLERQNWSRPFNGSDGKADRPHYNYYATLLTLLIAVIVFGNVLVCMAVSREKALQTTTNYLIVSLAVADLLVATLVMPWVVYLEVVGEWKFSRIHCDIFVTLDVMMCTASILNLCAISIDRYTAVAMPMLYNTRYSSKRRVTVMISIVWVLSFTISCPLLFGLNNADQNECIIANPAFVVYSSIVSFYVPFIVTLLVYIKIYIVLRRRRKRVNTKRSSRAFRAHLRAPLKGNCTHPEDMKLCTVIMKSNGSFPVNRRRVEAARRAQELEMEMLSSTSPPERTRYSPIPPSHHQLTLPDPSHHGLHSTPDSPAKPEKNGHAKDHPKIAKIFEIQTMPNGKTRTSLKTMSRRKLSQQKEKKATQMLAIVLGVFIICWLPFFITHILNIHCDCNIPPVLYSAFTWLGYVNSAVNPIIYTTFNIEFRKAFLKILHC
Sequence of Muscarinic acetylcholine receptor M1 (Homo sapiens) (P11229 whole entry, looked up): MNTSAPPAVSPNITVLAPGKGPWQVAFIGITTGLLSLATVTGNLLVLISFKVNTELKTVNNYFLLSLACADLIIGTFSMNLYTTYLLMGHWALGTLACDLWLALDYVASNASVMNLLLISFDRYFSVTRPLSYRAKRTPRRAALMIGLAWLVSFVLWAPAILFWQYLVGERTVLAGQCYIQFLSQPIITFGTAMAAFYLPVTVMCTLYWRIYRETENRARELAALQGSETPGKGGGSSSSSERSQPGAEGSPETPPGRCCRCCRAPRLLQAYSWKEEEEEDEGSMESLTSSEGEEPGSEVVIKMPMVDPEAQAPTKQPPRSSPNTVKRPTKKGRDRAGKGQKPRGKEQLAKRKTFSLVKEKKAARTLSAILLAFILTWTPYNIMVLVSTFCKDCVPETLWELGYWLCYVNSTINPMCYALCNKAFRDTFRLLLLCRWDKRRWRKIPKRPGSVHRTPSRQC
Sequence of Gonadotropin-releasing hormone receptor (Homo sapiens) (P30968 whole entry, looked up): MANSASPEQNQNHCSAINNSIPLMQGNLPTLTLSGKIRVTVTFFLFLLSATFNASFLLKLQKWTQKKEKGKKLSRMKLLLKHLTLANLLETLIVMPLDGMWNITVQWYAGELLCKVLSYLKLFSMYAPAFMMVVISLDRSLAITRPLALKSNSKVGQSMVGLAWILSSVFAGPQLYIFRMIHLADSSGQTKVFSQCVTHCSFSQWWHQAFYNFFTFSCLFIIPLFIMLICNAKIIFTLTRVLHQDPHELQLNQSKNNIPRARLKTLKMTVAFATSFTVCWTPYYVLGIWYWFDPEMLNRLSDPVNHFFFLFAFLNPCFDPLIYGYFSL
Sequence of Beta-2 adrenergic receptor (Homo sapiens) (P07550 whole entry, looked up): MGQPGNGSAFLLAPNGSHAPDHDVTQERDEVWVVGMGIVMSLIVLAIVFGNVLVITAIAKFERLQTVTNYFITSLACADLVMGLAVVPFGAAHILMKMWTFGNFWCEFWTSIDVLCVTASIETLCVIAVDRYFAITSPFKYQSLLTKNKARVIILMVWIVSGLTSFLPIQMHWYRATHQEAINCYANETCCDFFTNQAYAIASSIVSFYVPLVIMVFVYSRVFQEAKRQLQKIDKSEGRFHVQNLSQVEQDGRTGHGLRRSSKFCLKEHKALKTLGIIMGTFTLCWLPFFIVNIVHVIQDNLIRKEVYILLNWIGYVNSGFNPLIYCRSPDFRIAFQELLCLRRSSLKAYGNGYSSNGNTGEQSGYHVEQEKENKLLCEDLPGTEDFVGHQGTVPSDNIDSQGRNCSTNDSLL
Sequence of KiSS-1 receptor (Homo sapiens) (Q969F8 whole entry, looked up): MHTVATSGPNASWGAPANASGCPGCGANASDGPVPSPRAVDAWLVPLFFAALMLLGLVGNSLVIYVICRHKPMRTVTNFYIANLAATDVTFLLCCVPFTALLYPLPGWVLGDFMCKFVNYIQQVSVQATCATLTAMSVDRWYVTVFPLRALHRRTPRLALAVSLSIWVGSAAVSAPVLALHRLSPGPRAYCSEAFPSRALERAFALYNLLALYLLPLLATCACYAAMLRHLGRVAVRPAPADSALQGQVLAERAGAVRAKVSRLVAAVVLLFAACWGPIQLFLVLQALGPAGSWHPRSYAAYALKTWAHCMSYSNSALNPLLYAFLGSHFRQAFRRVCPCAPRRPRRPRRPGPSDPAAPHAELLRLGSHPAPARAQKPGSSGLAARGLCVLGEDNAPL
Sequence of 5-hydroxytryptamine receptor 2A (Homo sapiens) (P28223 whole entry, looked up): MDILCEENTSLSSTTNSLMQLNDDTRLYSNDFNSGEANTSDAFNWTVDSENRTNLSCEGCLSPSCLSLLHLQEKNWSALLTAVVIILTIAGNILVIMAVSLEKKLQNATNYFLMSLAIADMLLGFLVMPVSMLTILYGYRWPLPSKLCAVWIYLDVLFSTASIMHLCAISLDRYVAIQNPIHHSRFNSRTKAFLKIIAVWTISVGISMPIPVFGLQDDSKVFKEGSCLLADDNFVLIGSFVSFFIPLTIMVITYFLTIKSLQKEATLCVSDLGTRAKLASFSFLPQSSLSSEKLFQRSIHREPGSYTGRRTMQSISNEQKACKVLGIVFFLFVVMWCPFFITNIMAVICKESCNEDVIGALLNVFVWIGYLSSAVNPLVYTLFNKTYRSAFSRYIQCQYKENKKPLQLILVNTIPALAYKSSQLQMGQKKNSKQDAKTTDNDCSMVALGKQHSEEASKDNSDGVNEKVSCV

CCOCCOCCOCC
inactive: [1] | [2] | [3] | [4] | [5] | [6] | [7] | [8] | [9] | [10] | [11] | [12] | [13] | [14] | [15] | [16] | [17] | [18]

CS(C)(=O)=O
inactive: [1] | [2] | [3] | [4] | [5] | [6] | [7] | [8] | [9] | [10] | [11] | [13] | [14] | [15] | [19] | [16] | [17] | [18] | [20]

C[Si](C)O[Si](C)(C)O[Si](C)(C)O[Si](C)C
inactive: [1] | [2] | [3] | [4] | [5] | [6] | [7] | [8] | [9] | [10] | [11] | [14] | [15] | [19] | [16] | [18] | [20]

C/C(=C(\CCO)SS/C(CCO)=C(\C)N(C=O)Cc1cnc(C)nc1N)N(C=O)Cc1cnc(C)nc1N
inactive: [1] | [2] | [3] | [4] | [5] | [6] | [7] | [8] | [9] | [10] | [12] | [13] | [14] | [15] | [19] | [16] | [17] | [18] | [20]

N[C@@H](CCC(=O)Nc1ccc([N+](=O)[O-])cc1)C(=O)O
inactive: [1] | [2] | [3] | [4] | [5] | [6] | [7] | [8] | [9] | [10] | [11] | [12] | [13] | [14] | [15] | [19] | [16] | [17] | [18] | [20]

CCC(C(=O)NC(N)=O)c1ccccc1 (stereo unspecified)
inactive: [1] | [2] | [3] | [4] | [5] | [6] | [7] | [8] | [9] | [10] | [11] | [12] | [13] | [15] | [19] | [16] | [18] | [20]

C=CC(C)(O)CC/C=C(\C)CC (stereo unspecified)
inactive: [1] | [2] | [3] | [4] | [5] | [6] | [7] | [8] | [9] | [10] | [11] | [12] | [13] | [14] | [15] | [19] | [16] | [17] | [18] | [20]
